# Sampled rows, rich in hits. Any-hit rate of the full collection: about 3.9%.
# p53null 39C tox: qHTS Screen for Compounds that Selectively Target Cancer Cells with p53 Mutations: Cytotoxicity of p53 Null Cells at the Nonpermissive Temperature; H1299 p53-null (neo) cells, 39C, ATPlite viability, 24 h; Potency, µM (top dose mostly 46.1 µM), for the others: at the top dose activity, negative = cell killing, hits mostly cytotoxic; 0.97% of 55,000 active; AID 904, 2007;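 also: potency is read from the fitted curve at half-maximal effect; 0% = DMSO only and -100% = full killing by 100 µM tamoxifen; nearly all actives have a fitted effect of over 50% in size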
#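 Concentration-response (up to 46 uM) was run for 24 h at the nonpermissive 39C on H1299-p53A138V or H1299-neo cells. ATP content was measured with ATPlite luminescence. AC50 values were Hill-modeled after normalizing between DMSO and 100 uM tamoxifen killing.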
# p53null 32C kill: qHTS Screen for Compounds that Selectively Target Cancer Cells with p53 Mutations: Cytotoxicity of p53 Null Cells at the Permissive Temperature; H1299-neo p53 null cells, ATP luminescence, 24 h, 32C; 0.62% of 55,000 active; Potency, µM (doses to about 46.1 µM), inactives show top-dose activity change, negative = cytotoxicity, hits mostly cytotoxic;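 also: potency is read from the fitted curve at half-maximal effect; 0% = DMSO only and -100% = full killing by 100 µM tamoxifen; nearly all actives have a fitted effect of over 55% in size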
#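 Cytotoxicity: H1299-neo (no p53), 32C, 24 h treatment. Concentrations up to 46 uM. Readout cellular ATP, luminescence. Normalization to DMSO basal and tamoxifen 100 uM maximal kill.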
# DRV1 agonist: qHTS for Agonists of Human Resolvin D1 Receptor DRV1; AID 1346428, 2018; CHO-K1 GPR32 beta-arrestin PathHunter luminescence, 90 min; zero percent set by DMSO-only wells; activation, % at 76.9 µM; Probable G-protein coupled receptor 32 (Homo sapiens), O75388; 2.5% of 48,000 active;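 active = activation of at least 60% and not above a set upper limit, about 1 call in 100 departs from these limits; inconclusive = activation of 40% to 60%, or above that upper limit; inactive = activation under 40%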; also: 0% is about no effect
# Target sequence (O75388 whole entry, looked up): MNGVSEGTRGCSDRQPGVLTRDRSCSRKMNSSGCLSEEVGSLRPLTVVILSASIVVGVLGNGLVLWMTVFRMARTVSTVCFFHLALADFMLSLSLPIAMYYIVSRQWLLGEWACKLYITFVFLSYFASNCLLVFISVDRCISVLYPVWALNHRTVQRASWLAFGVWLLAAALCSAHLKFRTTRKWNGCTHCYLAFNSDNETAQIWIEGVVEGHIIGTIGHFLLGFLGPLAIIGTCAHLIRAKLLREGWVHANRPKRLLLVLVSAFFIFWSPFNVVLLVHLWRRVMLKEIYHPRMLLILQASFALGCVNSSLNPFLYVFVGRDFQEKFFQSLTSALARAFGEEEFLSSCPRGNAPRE
#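 CHO-K1 cells stably expressing ProLink-tagged GPR32 and Enzyme Activator-tagged beta-arrestin were seeded at 2,500 cells/well overnight, exposed to compounds for 90 min at 37 °C, then read by beta-Gal complementation chemiluminescence after 1 h detection reagent.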
# NTMT1 inhibitor: Primary qHTS for Inhibitors of N-terminal methyltransferase 1 (NTMT1): MTaseGlo Assay; N-terminal Xaa-Pro-Lys N-methyltransferase 1 (Homo sapiens), Q9BV86; 2.5% of 59,000 active; Potency, µM (titrated, usually from 114 µM), for the others: at the top dose activity change, negative = inhibition, hits mostly inhibitors; NTMT1 MTase-Glo SAH luminescence, purified enzyme; AID 1645870, 2021;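 also: potency is read from the fitted curve at half-maximal effect; plate controls were DMSO vehicle for no effect and no enzyme for full effect; nearly all actives have a fitted effect of over 65% in size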
# Target sequence (Q9BV86 whole entry, looked up): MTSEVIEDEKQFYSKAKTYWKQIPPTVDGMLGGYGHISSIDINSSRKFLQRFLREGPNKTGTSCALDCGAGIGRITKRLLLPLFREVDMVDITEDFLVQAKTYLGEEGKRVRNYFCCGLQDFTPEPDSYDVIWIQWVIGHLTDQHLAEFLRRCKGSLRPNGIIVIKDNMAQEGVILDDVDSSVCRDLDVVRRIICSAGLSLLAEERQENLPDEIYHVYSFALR
# GALC G270D act: A Novel Cell-Based Assay to Identify Small Molecules for B -Galactocerebrosidase; 145M-Twi-hGALC-G270D cells (Twitcher mouse brain line with human GALC G270D), HMU-beta-Gal fluorescence, 48 h; 0.1% of 45,000 active; P54803; Potency, µM (highest dose often 57.5 µM), hits mostly activators; also: potency is read from the fitted curve at half-maximal effect; 0% is about no effect; nearly all actives have a fitted effect of over 65% in size
#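 Live 145M-Twi cells (Twitcher mouse brain-derived, GALC-null) stably expressing human GALC-G270D, with a wild-type GALC line, were compound-treated. Residual GALC activity was then read as fluorescence from 0.1 mM final HMU-β-gal at pH 5.2; higher signal means activation.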
# FH mod: Identification of activators of human fumarate hydratase by quantitative high-throughput screening; Fumarate hydratase, mitochondrial (Homo sapiens), P07954; FH coupled MDH/diaphorase resazurin fluorescence, 15 min; Potency, µM (series often up to 79.9 µM), for the others: at the highest dose activity change, negative = inhibition, usual class: inhibitors; 0.22% of 54,000 active; also: potency is read from the fitted curve at half-maximal effect; % is scaled to controls: 0 for no effect and ±100 for the full control effect; the screen sought activators but most active calls are inhibition curves; nearly all actives have a fitted effect of over 45% in size
# Active calls of the source: *; i = inactive; u = inconclusive; x = no result given; ! = not confirmed by another sample; [ ] = dose if it differs, or a comment. Unless noted, calls follow the shape of the dose curve; as a rule, active = well fitted curve in the direction sought with a large enough effect; inconclusive = small, poorly fitted or top-dose-only effect, or another doubt; inactive = no such curve, though single readings can be large; an effect the other way counts as inactive or inconclusive.
SMILES,p53null 39C tox,p53null 32C kill,DRV1 agonist,NTMT1 inhibitor,GALC G270D act,FH mod
COc1ccc(C)cc1NC(=O)CCS(=O)(=O)c1cc2c3c(c1)CCN3C(=O)CC2,4.1%,-1.2%,-5.5,44.7µM*,i,-5.0%
Nc1ncnc2c1C(=O)N(c1ccc(C3CCC(CC(=O)O)CC3)cc1)CCO2 (stereo not drawn),x,x,x,1.7%,x,-4.9%
CCOC(=O)c1ccc(NC(=O)c2nsc3ccccc23)cc1,10µM*,7.94µM*,-27.7,u,i,-27.1%
COc1ccc(S(=O)(=O)N(CC(=O)NC(C)c2ccccc2)c2ccc(C)cc2)cc1OC (stereo not drawn),22.9%,11.6%,76.1*,-1.6%,i,u
CCSc1nc2c([nH]c3ccccc32)c(=O)n1-c1ccc(F)cc1,15.9%,-3.1%,78.8*,-11.9%,i,6.9%
CCN(CC)CCCNC(=O)CSc1c2c(nc3cc(Cl)ccc13)CCCC2,12.6µM*,37.2%,-14.6,u,i,-23.2%
CCc1ccc(Nc2nc(N)nc(CSc3nc4ccccc4s3)n2)cc1,u,2.0%,34.8,89.1µM*,i,u
CCc1ccc(Sc2cc(C(=O)NCCCN3CCC(C)CC3)c3ccccc3n2)cc1,21.8%,8.3%,89.4*,-18.9%,i,-10.9%
Cc1c(C(=O)Nc2ccc(C(=O)O)cc2)nnn1-c1ccccc1,u,12.6µM*,-11.6,-0.1%,i,-2.6%
Cc1ccc(OCCn2c(CCNC(=O)c3cccnc3)nc3ccccc32)cc1,x,x,x,2.1%[57.5 µM],x,x
CNc1nccc(-c2cccc3ccccc23)n1,x,x,x,-4.8%,x,x
CCN(CC)CCNC(=O)Nc1ccc2c(c1)N(Cc1ccccc1)C(=O)c1ccccc1S2,17.8µM*,12.8%,-25.3,u,i,-5.6%
CCC(=O)N1CCc2cc(CNS(=O)(=O)c3ccc(C(C)C)cc3)ccc21,-4.8%,u,108.6*,6.4%,i,-18.3%
CCn1nnc2cc(C(=O)Nc3cccc(Cl)c3)ccc21,-3.6%,-10.8%,-6.7,-2.1%,i,-8.8%
Nc1cccc([S+](=O)([O-])N2CCCN([S+](=O)([O-])c3cccc(N)c3)CC2)c1,x,x,x,12.1%,x,x
CCn1cc2nc(SCC(=O)Nc3ccc(C)cc3C)n(Cc3ccc(C)cc3)c(=O)c2n1,u,-7.5%,-7.4,89.1µM*,i,-42.6%
OC[C@H]1O[C@@H](OCc2ccccc2)[C@H](O[C@@H]2OC[C@@H](O)[C@H](O)[C@H]2O)[C@@H](O)[C@@H]1O,x,x,x,-2.9%[29.8 µM],x,2.0%[53.3 µM]
C=CC1(C)CC=C2C(CCC3C(C)(C(=O)O)CCCC23C)C1 (stereo not drawn),x,x,x,-3.0%[57.5 µM],x,-17.3%
COc1cc(-c2nc3ccc(C)cn3c2Nc2ccc(Cl)cc2)ccc1O,20µM*,9.7%,28.8,u,i,u
O=C(OCC12OC1C=CC(OC(=O)c1ccccc1)C2O)c1ccccc1 (stereo not drawn),x,x,x,11.2%[29.8 µM],x,3.1%[53.3 µM]
CSc1cccc(Nc2cc(C(=O)NCCc3ccc(Cl)cc3)c3ccccc3n2)c1,u,-8.4%,-4.6,4.6%,i,u
COc1cccc(CNc2ncnc3onc(C)c23)c1,5.6%,3.1%,32.8,9.0%,i,-0.8%
CCOC(=O)c1cccc(NC(=O)CSc2nc3cc4ccccc4cc3[nH]2)c1,u,-15.9%,113.6*,16.6%,i,-5.6%
O=C1C2=C(CN1c1ccccc1)NC(Nc1nc3ccccc3o1)=NC2c1ccccc1Cl (stereo not drawn),x,x,x,4.5%,x,x
COc1ncc(Nc2ncc(C(C)N3CCN(S(C)(=O)=O)CC3)cc2-c2nc(C)nc(N)n2)cc1F (stereo not drawn),x,x,x,-20.8%,x,x
SMILES,p53null 39C tox,p53null 32C kill,DRV1 agonist,NTMT1 inhibitor,GALC G270D act,FH mod
Brc1c(Br)c(Br)c2[nH]cnc2c1Br,x,x,4.7,x,x,-15.4%[53.3 µM]
CCc1ccc(NC(=O)CSc2nc(C)c(C(=O)Nc3ccc(Cl)cc3)c(-c3ccc(OC)cc3)c2C#N)cc1,-3.0%,13.7%,0.7,8.8%,i,-1.2%
C[C@@H]1O[C@@H](O[C@@H]2[C@@H](O)[C@H](O[C@@H]3[C@@H](O)[C@@H](O)[C@H](O[C@H]4[C@H](OC(=O)[C@]56CCC(C)(C)C[C@H]5C5=CCC7[C@@]8(C)C[C@H](O)[C@H](O[C@@H]9O[C@H](C(=O)O)[C@@H](O)[C@H](O)[C@H]9O)[C@@](C)(CO)C8[C@H](O)C[C@@]7(C)[C@]5(C)CC6)OC[C@H](O)[C@@H]4O)O[C@H]3C)OC[C@H]2O)[C@H](O)[C@H](O)[C@H]1O (stereo partly drawn),x,x,x,42.0%[6.45 µM],x,-9.4%[13.5 µM]
CCc1ccc(NC(=O)Cn2nc(SC)c(S(=O)(=O)c3ccc(OC)cc3)c2N)cc1,-17.0%,-1.3%,15.3,7.6%,i,-24.5%
COc1ccc(CCCc2nnc(SCC(=O)Nc3cccc(F)c3C)o2)cc1,u,-12.2%,65.7*,u,i,-5.3%
CCOc1ccc(Cn2nnc(C(=O)Nc3cccc(SC)c3)c2N)cc1,u,-5.8%,-2.7,8.2%,i,-5.1%
Cc1ccc(S(=O)(=O)Nc2cc3c(C(=O)OCc4ccccc4)c(C)oc3c3ccccc23)c(C)c1,19.9%,1.2%,9.2,x,x,x
COc1ccc(S(=O)(=O)c2c(SC)nn(CC(=O)Nc3ccc(C)c(Cl)c3)c2N)cc1,58.6%,8.3%,85.6*,11.4%,i,u
Cc1ccc(C(=O)Nc2ccc(-c3nc4ccccc4s3)cc2C)cc1C,-18.5%,7.3%,20.7,0.7%,i,6.8%
CCOCc1cc(OC)c(-c2ccc(C[C@H](NC(=O)c3c(F)cccc3F)C(=O)O)cc2)c(OC)c1,x,x,x,17.9%[57.5 µM],x,-2.8%
CC(=O)N[C@H]1[C@H](O[C@H]2CC[C@@]3(C)C(CC[C@]4(C)C3CC=C3C5CC(C)(C)CC[C@]5(C(=O)O)[C@H](O)C[C@]34C)C2(C)C)O[C@H](CO[C@@H]2OC[C@H](O)[C@H](O)[C@H]2O[C@@H]2OC[C@@H](O)[C@H](O)[C@H]2O)[C@@H](O)[C@@H]1O (stereo partly drawn),x,x,x,12.4%[12.6 µM],x,1.4%[20.6 µM]
O=C(NC1CCN(CCCCC2(C(=O)NCC(F)(F)F)c3ccccc3-c3ccccc32)CC1)c1ccccc1-c1ccc(C(F)(F)F)cc1,x,x,x,3.9%[57.5 µM],x,-13.8%
